Laboratory results taken from ChEMBL document CHEMBL1201862, “PubChem BioAssay data set” (2004).
Screen size: about 55,000 sequences; about 2,500 (4.5%) were called active. Rule as the data show it: active = GI50 up to about 1.1 µM and inactive = higher. Only a sample is shown. Entries with a potency or affinity are not part of this list.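 Cultured in 96-well plates, cells were exposed to test compound for 48 hours across five concentrations. GI50 = concentration required for 50% inhibition of growth.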

Tested on: EKVX
Assay: NCI tumour cell line growth inhibition, 48 h

Row | Substance | GI50 [µM]
1 | [Bis(aminomethyl)pentamethylenesilane]dichloropaltinum(II), CHEMBL2146202 | 18.2
2 | [Bis(aminomethyl)ethylmethylsilane]tetrachloroplatinum(IV), CHEMBL2146192 | 29.6
3 | [Bis(aminomethyl)tetramethylenesilane]tetrachloropaltinum(IV), CHEMBL2146189 | 40.9
4 | [Bis(aminomethyl)tetramethylenesilane]dichloropaltinum(II), CHEMBL2146205 | 55.6
5 | [Bis(aminomethyl)dimethylsilane]tetrachloroplatinum(IV), CHEMBL2146190 | 38.2
6 | CISPLATIN, CHEMBL11359 | 7.1
7 | [Bis(aminomethyl)diethylsilane]tetrachloroplatinum(IV), CHEMBL2146203 | 31.6
8 | mu-(1,7-nanodiamine-N,N')bis-(cis-aminedichloroplatimum (II)), CHEMBL2146215 | > 100
9 | [Bis(aminomethyl)dimethylsilane]dichloroplatinum (II), CHEMBL2146201 | > 100
10 | [Bis(aminomethyl)pentamethylenesilane]tetrachloropaltinum(IV), CHEMBL2146204 | 56.1
11 | cis-Bis[[(trimethylsilyl)methyl]amino]tetrachloroplatinum(IV), CHEMBL2146191 | 4.68
